This test has as its system Leishmania donovani. The test can be described thus: Leishmania intramacrophage assay. The class given is functional, organism-based. Further details: scale not given: in the data most compounds retested in dose-response had high values.

SMILES strings stand for the structures. About 1,000 (1.4%) of roughly 69,000 compounds showed an effect of 50% or more. Many of the other results were omitted from the sample, so strong results are more common in it than they were.

For `Cn1cc(CN2CCC[C@]3(C[C@H](Oc4ncccc4F)CO3)C2)cn1.O=C(O)C(F)(F)F.O=C(O)C(F)(F)F`, the “Percent Effect” value (30.3 µM, […]) was 42.35%. The same measure, in the same setting: as for `CCCN1CC[C@@H]2[C@@H](CO[C@H]2CNC(=O)c2nccn2C)C1.O=C(O)C(F)(F)F`, the figure is 42.84%; as for `O=C(CN(Cc1cccc(F)c1)CC1CCCO1)N1CCCC1` (configuration not stated), -8.596%; as for `Cc1nc(C2CCCNC2)cc(N(C)CCc2ccccc2)n1` (configuration not stated), 66.58%. On the same count and under the same terms, as for `c1nc2c(c(NC3COC4(CCCC4)C3)n1)CCNCC2` (configuration not stated), the figure is -7.058%; as for `Cc1ccccc1C(=O)N1CC[C@H](O)[C@@H](N2CCOCC2)CC1`, 5.268%. The same measure, in the same setting: as for `O=C(CCn1ccc2cc(Br)ccc21)NC[C@@H]1CCCN2CCCC[C@H]12`, the figure is 94.12%. Turning to `Nc1nc(CCCNC(=O)c2ccc(C3CCCNC3)cc2)cs1` (configuration not stated), the “Percent Effect” value (30.3 µM, […]) is recorded as 19.48%. Same read-out and setting: next, `O=C(c1cnn2c1OCCC2)N1CCC(Cc2ccccc2)CC1`: -34.88%. Consider `CCOCCN1CCN(CC(=O)NC2(C#N)CCCC2)CC1CC` (configuration not stated), for which, for the setting “30.3 µM, […]”, the “Percent Effect” value is 4.261%. The same measure, in the same setting: as for `Cc1noc(C)c1CN1CCOCC12CCN(c1cnccn1)CC2.O=C(O)C(F)(F)F`, the figure is 60.72%. The same measure, in the same setting: as for `CCc1nccn1-c1cccc(C2CCCN2)n1.Cl.Cl` (configuration not stated), the figure is 6.16%; as for `COc1ncc(-c2cc(-c3ccn(C)c3)nc(N)c2C#N)cn1`, 4.864%; as for `COCCN1C[C@H]2CC[C@@H]1CN(Cc1cc(=O)c3cc(C)ccc3[nH]1)C2`, 38.8%. On the same count and under the same terms, next, `CC(C)Cc1cc(CC2(NCc3ccco3)COC2)no1`: 63.35%. Consider `Cc1noc([C@H]2C[C@@H]3CCN(C(=O)C4CCOCC4)C[C@H]3O2)n1`, for which, where the note is “30 µM, 30.03 µM”, the “Percent Effect” value is recorded as -8.466%. For `CSc1nccc(N2CCC3(CCCN(Cc4ccc(F)cc4)C3)C2)n1` (configuration not stated), the “Percent Effect” value (30.3 µM, […]) amounted to 14.67%.

As to `Cc1cn2c(n1)C(CNCc1ccc(C)s1)CCC2` (configuration not stated), the “Percent Effect” value (30.3 µM, […]) was -5.269%. Still for that read-out and setting: next, `Cc1cn2c(n1)C(CNCC1=Cc3ccccc3OC1)CCC2` (configuration not stated): 8.139%; `Cc1cn2c(n1)C(CNCC1=Cc3cc(Cl)ccc3OC1)CCC2` (configuration not stated): 69.51%. Regarding `CCc1ocnc1C(=O)N1CCCC(n2nc(C)nc2C)C1` (configuration not stated), under “30 µM”, the “Percent Effect” value was found to be 15.71%. With `NC(=O)c1cn[nH]c1C1CCCN1C(=O)COc1ccccc1` (configuration not stated), for the setting “30.3 µM, […]”, the “Percent Effect” value is 17.94%. As for `CC(NC(=O)CCCc1nc(C(C)(C)C)no1)c1ccccn1` (configuration not stated), the “Percent Effect” value (30 µM) is recorded as -2.756%. On to `Cc1nc(CN2C(=O)CC[C@@H]3[C@H]2CCN3C2CCOC2)cs1.O=C(O)C(F)(F)F` (some centres not stated), for which the “Percent Effect” value (30.3 µM, […]) is given as -26.48%. As to `COC(=O)C(NC(=O)CC(C)C)c1cc(F)ccc1F` (configuration not stated), the “Percent Effect” value (30 µM) was found to be 17.07%. With `COC(=O)C(NC(=O)COC1CCCC1)c1cc(F)ccc1F` (configuration not stated), the “Percent Effect” value (30 µM, 30.03 µM) is 54.06%.

As for `COC(=O)C(NC(=O)C1CCCC1)c1cc(F)ccc1F` (configuration not stated), the “Percent Effect” value (30 µM) was determined as 13.67%.

For `O=C1CC2(CCCCN2C(=O)c2ccsc2)CN1CC1CC1` (configuration not stated), the “Percent Effect” value (30 µM, 30.03 µM) worked out at 15.53%.

As for `Cc1cnn(CC(=O)Nc2cc(-n3nnnc3C3CC3)ccc2F)c1`, the “Percent Effect” value (30.3 µM, […]) is given as 1.472%.

As to `Cc1nn(C)c2nc(N3CCCC3c3nccs3)sc12` (configuration not stated), the “Percent Effect” value (30.3 µM, […]) is 4.253%. Still for that read-out and setting: next, `Cc1nn(C)c2nc(N3CCCCC3c3nccs3)sc12` (configuration not stated): 21.88%; `Cc1nn(C)c2nc(N3CCCCC3c3ccc(F)cc3)sc12` (configuration not stated): 66.72%.

In the case of `CCC(C)NC(=O)c1cc(Br)c2c(c1)OCCO2` (configuration not stated), the “Percent Effect” value (30 µM) turned out to be 30.6%.

For the molecule `COCCN1CCc2c(c(COc3cccnc3)nn2C)C1.O=C(O)C(F)(F)F.O=C(O)C(F)(F)F`, the “Percent Effect” value (30.3 µM, […]) came out at 24.9%. On the same count and under the same terms, as for `Cn1nc(COc2cccnc2)c2c1CCN(Cc1ccco1)C2.O=C(O)C(F)(F)F.O=C(O)C(F)(F)F`, the figure is 17.65%; as for `Cn1nc(COc2cccnc2)c2c1CCN(CC1CC1)C2.O=C(O)C(F)(F)F.O=C(O)C(F)(F)F`, 98.75%. Still for that read-out and setting: as for `NC(=O)c1ccc(N2CCCCC2)c(NC(=O)c2cc(Br)ccc2Cl)c1`, the figure is 19.23%. For `NC(=O)c1ccc(N2CCCCC2)c(NC(=O)c2cc(Br)ccc2F)c1`, where the note is “30 µM, 30.03 µM”, the “Percent Effect” value is 59.99%. Turning to `NC(=O)c1ccc(N2CCCCC2)c(NC(=O)c2cc(F)ccc2F)c1`, the “Percent Effect” value (30.3 µM, […]) was -1.673%.

As to `Cc1nnsc1C(=O)N1CCCC(c2nccn2Cc2cscn2)C1` (configuration not stated), the “Percent Effect” value (30.3 µM, […]) is -3.035%.

As for `Cn1cc(CN2C[C@@H]3COC[C@]3(CNC(=O)c3ccco3)C2)cn1.O=C(O)C(F)(F)F`, the “Percent Effect” value (30.3 µM, […]) is listed as -2.896%. Same read-out and setting: as for `Cc1ccsc1CN1C[C@@H]2COC[C@]2(CNC(=O)c2ccco2)C1.O=C(O)C(F)(F)F`, the figure is 31.86%; as for `O=C(NC[C@]12COC[C@H]1CN(Cc1cccc(F)c1)C2)c1ccco1`, 61.24%.

With `CNC(=O)NCC(CO)Cc1ccccc1OC(F)(F)F` (configuration not stated), the “Percent Effect” value (30.3 µM, […]) amounted to 7.334%. Still for that read-out and setting: as for `CC(c1cccc(-c2ncccc2F)c1)N(C)C` (configuration not stated), the figure is 42.01%. Consider `CC(c1cccc(-c2ncccc2C#N)c1)N(C)C` (configuration not stated), for which the “Percent Effect” value (30.3 µM, […]) was found to be 54.7%. The same measure, in the same setting: next, `CC(c1cccc(-c2ncc(C#N)c(N)n2)c1)N(C)C` (configuration not stated): -18.48%.

For the molecule `Cc1cccc(C(=O)N2C[C@@H]3[C@H](CC(=O)Nc4cccnc4)[C@@H]3C2)n1.O=C(O)C(F)(F)F.O=C(O)C(F)(F)F`, the “Percent Effect” value (30.3 µM, […]) came out at 3.537%. On the same count and under the same terms, as for `N#Cc1ccnc(N2CCN(C(=O)c3ccc4c(c3)CCO4)CC2)c1`, the figure is -46.75%; as for `Cc1ccsc1-c1cccc(-c2ccn(CC3CCNC3)n2)c1` (configuration not stated), 82.16%.

`c1cc(-c2cncnc2)cc(-c2ccn(CC3CCNC3)n2)c1` (configuration not stated): the “Percent Effect” value (30.3 µM, […]) was 5.053%. Same read-out and setting: as for `Cc1nccc(-c2cccc(-c3ccn(CC4CCNC4)n3)c2)n1` (configuration not stated), the figure is -9.02%.

These data come from ChEMBL document CHEMBL3988442, “University of Dundee, Small-Polar-MMV Screening Library” (2021).
